Data published in PubChem BioAssay (NCATS).
Values without a mark were called inactive. Records with an inconclusive call do not appear. Calls of active or inactive are those of the source. The call rests on the fitted dose curve; in most records, active means well fitted activation curve with a large enough effect; inconclusive means small, poorly fitted or top-dose-only effect; inactive means flat fitted curve, though single readings scatter.

Test: Cellular Toxicity (caspase-3) HepG2 (AID 654); further: potency means the concentration at half of the fitted maximal effect;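 on caspase-3 activation: cells exposed to compound for 16 hours before reading; 0% = DMSO alone and 100% = caspase signal from 100 µM tamoxifen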
Details: HepG2 caspase-3 activation, luminescence; series mostly up to 92.2 µM; caspase-3 activation: at the top concentration
Outline: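 HepG2 cells (1500/well) in complete medium were treated with compounds for 16 hr at 37 °C. Caspase-3/7 activity was then read as luminescence from peptide-aminoluciferin cleavage. AC50 came from Hill fits, normalized to DMSO and 100 uM tamoxifen.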

Compound | caspase-3 activation [%] | Potency
CCN(CC)c1ccc2c(C)cc(=O)oc2c1 | 0.275 | 
c1c[nH]cn1 | 0.442 | 
CCCCOC(=O)COc1ccc(Cl)cc1Cl | -0.849 | 
CC(=O)OC(C(=O)c1ccccc1)c1ccccc1 (centres undefined) | -0.111 | 
CCCCCCN | -0.702 | 
CC(=O)Nc1cccc(C)c1 | -0.16 | 
CCC(Cl)CC(Cl)C(Cl)C(Cl)C(Cl)C(C)Cl (centres undefined) | -0.666 | 
COc1ccc(C)cc1N | 0.772 | 
C[C@@H]1CC2(OC(O)[C@]3(C)O[C@H]23)O[C@H]2C[C@@]3(C)[C@@H]4CC[C@H]5C(C)(C)C(O[C@@H]6OC[C@@H](O)[C@H](O)[C@H]6O)CC[C@@]56C[C@@]46CC[C@]3(C)[C@@H]12 (some centres undefined) |  | 31.6 µM (active)
C=CC1CO1 (centres undefined) | -0.114 | 
COc1cc(-c2ccc(N=C=O)c(OC)c2)ccc1N=C=O | 0.932 | 

Test: Cellular Toxicity (caspase-3) Jurkat (AID 655);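 further: cells exposed to compound for 16 h at 37 °C before reading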
Details: Jurkat caspase-3 activation, luminescence; caspase-3 activation: at 92.2 µM (top of the series), DMSO = 0%, tamoxifen = 100%
Outline: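 Luminescent Caspase-Glo 3/7 read-out (20 min, room temperature) after 16 h compound treatment at 37 C of 5000 Jurkat cells per well. AC50 derived by Hill-equation fitting, scaled between DMSO basal and 100 uM tamoxifen stimulation.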

Compound | caspase-3 activation
CCCCCCc1ccc(-c2ccc(C#N)cc2)cc1 | 1.51%
Nc1cnn([C@@H]2O[C@H](CO)[C@@H](O)[C@H]2O)c(=O)n1 | 11.9%
CCCCCCCCOc1ccc(C(=O)O)cc1 | -2.97%
Oc1c(Cl)cc(Cl)c(Cl)c1Cl | 91.2% (active)
CC(C)OCC1CO1 (centres undefined) | 0.909%
C/C(Cl)=C/CCl | -0.535%
CCCCNCC | 2.75%
O=c1[nH]ncc2ccccc12 | -0.0745%
c1ccc(COCc2ccccc2)cc1 | 0.791%
O=[N+]([O-])c1cccc(I)c1 | 0.966%
Nc1ccc2c(c1)C(=O)c1ccccc1C2=O | -9.35%
c1ccc2c(c1)ccc1ccccc12 | -0.38%
Nc1ccc(N=Nc2ccccc2)c(N)c1 | -11.2%
Cc1ccc(C(=O)O)cc1[N+](=O)[O-] | -0.0625%
COc1ccc([N+](=O)[O-])cc1N | 2.78%
OCC(CO)(CBr)CBr | -1.13%
Nc1cc(C(=O)O)c(O)c(S(=O)(=O)O)c1 | 1.07%
Oc1ccc2c(c1)OCO2 | -1.46%
c1ccncc1 | 0.447%

Compound | caspase-3 activation
CC(=O)OC1CC(C)OC(C)O1 (centres undefined) | 0.402%
O=C(OCc1ccccc1)c1ccccc1O | -0.303%
C/C=C/C=C/C=O | -5.5%
CCN(CC)c1ccc2c(C)cc(=O)oc2c1 | 4.85%
c1c[nH]cn1 | 0.267%
c1ccc(SCCSc2ccccc2)cc1 | -0.0742%
O=C(O)/C=C/c1ccc(/C=C/C(=O)O)cc1 | -9.44%
CCCCOC(=O)COc1ccc(Cl)cc1Cl | 2.6%
CC(=O)OC(C(=O)c1ccccc1)c1ccccc1 (centres undefined) | -2.44%
CCCCCCN | 1.68%
CC(=O)Nc1cccc(C)c1 | 0.778%
CCC(Cl)CC(Cl)C(Cl)C(Cl)C(Cl)C(C)Cl (centres undefined) | 2.38%
COc1ccc(C)cc1N | 5.58%
CCc1ccc(C(c2ccc(CC)cc2)C(Cl)Cl)cc1 | 3.29%
O=[N+]([O-])c1ccccc1Nc1ccccc1 | -0.168%
C=CC1CO1 (centres undefined) | 1.46%
COc1cc(-c2ccc(N=C=O)c(OC)c2)ccc1N=C=O | 1.29%
CCOC(=O)C1OC1c1ccccc1 (centres undefined) | -0.314%
COc1ccc(C(=O)Nc2ccccc2)cc1[N+](=O)[O-] | -1.21%
